Here are results for 16 compounds from PubChem BioAssay (NCATS).

Test [1] is described as follows: qHTS assay for small molecule agonists of the antioxidant response element (ARE) signaling pathway (AID 651741; active = well fitted activation curve with a large enough effect in the signal ratio; the % refers to the signal ratio; also: potency is read from the fitted curve at half-maximal effect; as to activation: % of control where 0% means no effect). In short, it runs like this: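 Agonist activity is measured as ARE-driven beta-lactamase expression in a stable HepG2 reporter line, using 16 h compound treatment at 37 C and a FRET substrate fluorescence readout after 2 h.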
Test [2] can be described thus: qHTS assay for small molecule activators of the p53 signaling pathway (AID 651743; active = well fitted activation curve with a large enough effect in the signal ratio, not every such curve was filed as active; the % refers to the signal ratio; also: potency is read from the fitted curve at half-maximal effect; as to activation: series mostly up to about 92 µM; % of control where 0% means no effect). As to conditions: HCT-116 p53RE-bla, beta-lactamase FRET ratio, 16 h; activation: active compounds read high. In short, it runs like this: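 A beta-lactamase reporter under p53 response element control, stably carried by HCT-116 cells, reported pathway activation. Test compounds were applied for 16 hours at 37 C, and fluorescence was measured 2 hours after adding the B/G FRET substrate.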

Test [3] is described as follows: qHTS assay for environmental chemicals that activate the Aryl hydrocarbon Receptor (AhR) signaling pathway (AID 651777). Also: nearly all actives have a fitted effect of over 15% in size. Also: potency is read from the fitted curve at half-maximal effect. As to activation: % of control where 0% means no effect. As to conditions: 1A2-DRE human hepatoma cells, luciferase, 24 h; activation: active compounds read high. In short, it runs like this: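 Induction of CYP1A2 transcription through AhR is detected by luciferase in 1A2-DRE hepatoma cells. Compounds or DMSO act for 24 hr at 37 C before a 30 min One-Glo step at room temperature.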

Test [4] has as its target Peroxisome proliferator-activated receptor alpha (Homo sapiens) (UniProt Q07869). The test is described as follows: qHTS assay for small molecule agonists of the peroxisome proliferator-activated receptor alpha (PPARalpha) signaling pathway (AID 651778). Also: % of control where 0% means no effect. The following applies: PathHunter PPARalpha complementation, chemiluminescence, 6 h; active compounds read high. An outline of the steps:
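Chemiluminescence from complemented enzyme reported PPARalpha activation in cells after 6 hr of compound treatment at 37 C. The detection reagent was incubated for 60 min at room temperature, and compounds were scored as agonists.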
In general terms: qHTS replaces the single test concentration by a dilution series.

The target of test [5] is Nuclear receptor ROR-gamma (Homo sapiens) (UniProt P51449). The test is described as follows: qHTS assay for small molecule antagonists of the retinoid-related orphan receptor gamma (ROR-gamma) signaling pathway (AID 651802). Also: nearly all actives have a fitted effect of over 60% in size. Also: potency is read from the fitted curve at half-maximal effect. An outline of the steps:
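Doxycycline-induced reporter activity in engineered CHO cells (TET-inducible ROR, RORE-LUC) was measured by luminescence after 16hr compound exposure at 37C.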

The nature of test [6]: qHTS assay for small molecule agonists of the antioxidant response element (ARE) signaling pathway measured by Nrf2-dependant transcriptional activity (AID 720636; active = well fitted curve in the direction sought with a large enough effect in the repeat runs; an effect the other way counts as inactive or inconclusive;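 also: HepG2 cells with an ARE-driven luciferase reporter; % of control where 0% means no effect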). An outline of the steps: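 We exposed ARE-luc HepG2 cells, seeded in assay medium with 1% dialyzed FBS and allowed 6 hr to adhere, to test compounds overnight (16 hr, 37 C) before measuring luciferase with ONE-Glo.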

Test [7] in a line: qHTS assay for small molecule antagonists of the retinoid-related orphan receptor gamma (ROR-gamma) signaling pathway - cell viability counter screen (AID 720652; active = well fitted curve in the direction sought with a large enough effect in the repeat runs; an effect the other way counts as inactive or inconclusive;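 also: CHO reporter cells with doxycycline-induced ROR-gamma expression; series mostly up to about 92 µM; compound exposure lasted 16 hr before ATP read; % is scaled to controls: 0 for no effect and ±100 for the full control effect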). In short, it runs like this: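 ATP-based viability readout in the ROR-gamma reporter CHO cells after 16 hr compound exposure under doxycycline induction.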
Test [8] in a line: qHTS assay for small molecule agonists of the antioxidant response element (ARE) signaling pathway measured by Nrf2-dependant transcriptional activity - cell viability counter screen (AID 720653; active = well fitted curve in the direction sought with a large enough effect in the repeat runs; an effect the other way counts as inactive or inconclusive; also: % is scaled to controls: 0 for no effect and ±100 for the full control effect). The following applies: ARE-bla HepG2 viability, CellTiter-Glo ATP luminescence, 16 h; active compounds read low. An outline of the steps: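 Cytotoxicity counter screen: intracellular ATP quantified by CellTiter-Glo luminescence in the same ARE-bla HepG2 plates, after 16 h compound exposure and a 2 h beta-lactamase substrate step.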

Test [9] can be described thus: qHTS assay for small molecule activators of the nuclear factor-kappa B (NF-kB) signaling pathway (AID 651749; active = well fitted activation curve with a large enough effect in the signal ratio; the % refers to the signal ratio; also: series mostly up to about 77 µM; % of control where 0% means no effect). As to conditions: NF-kB-bla ME-180 cells, beta-lactamase FRET ratio, 16 h; active compounds read high. An outline of the steps: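 FRET-based beta-lactamase detection in ME-180 cells reports NF-kB response-element-driven transcription following overnight (16 hr) compound treatment.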

Test [10] in a line: qHTS assay for small molecule disruptors of the mitochondrial membrane potential - 1 hr assay (AID 651754; calls by dose curve; also: nearly all actives have a fitted effect of over 35% in size; also: potency is read from the fitted curve at half-maximal effect). An outline of the steps: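 In this qHTS format, a 1 hr compound treatment of HepG2 cells precedes Mito-MPS staining, and membrane potential is judged from aggregate (red) against monomer (green) fluorescence intensity.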
A short description of test [11]: qHTS assay for small molecule disruptors of the mitochondrial membrane potential - 5 hr assay (AID 651755; calls by dose curve; also: nearly all actives have a fitted effect of over 40% in size; also: potency is read from the fitted curve at half-maximal effect). In short, it runs like this:
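Membrane-potential dye readout: red aggregate (540 ex/590 em) versus green monomer (490 ex/535 em) fluorescence after 30 min dye loading, following 5 hr compound exposure at 37C of overnight-plated HepG2 cells.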

Test [12] can be described thus: qHTS assay to identify small molecules that stimulate interleukin-8 (IL-8) secretion (AID 651758; active = well fitted activation curve with a large enough effect in the signal ratio; the % refers to the signal ratio; also: 0% is about no effect). In short, it runs like this:
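Secreted IL-8 measured homogeneously by TR-FRET (two labelled anti-IL-8 antibodies, 1-3 h at room temperature) after a 16 h, 37 C compound treatment of THP-1 cells at 2000 cells/well.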

The structures appear in SMILES notation. “And” between values parts separate entries of the source, which are not always exact repeats. Identical values can stand only once. Values without a mark were called inactive. Inconclusive results are not listed. The source made the active and inactive calls. Unless noted, calls follow the shape of the dose curve; as a rule, active = well fitted curve in the direction sought with a large enough effect; inconclusive = small, poorly fitted or top-dose-only effect, or another doubt; inactive = no such curve, though single readings can be large; an effect the other way counts as inactive or inconclusive.

Sequence of Peroxisome proliferator-activated receptor alpha (Homo sapiens) (Q07869 whole entry, looked up): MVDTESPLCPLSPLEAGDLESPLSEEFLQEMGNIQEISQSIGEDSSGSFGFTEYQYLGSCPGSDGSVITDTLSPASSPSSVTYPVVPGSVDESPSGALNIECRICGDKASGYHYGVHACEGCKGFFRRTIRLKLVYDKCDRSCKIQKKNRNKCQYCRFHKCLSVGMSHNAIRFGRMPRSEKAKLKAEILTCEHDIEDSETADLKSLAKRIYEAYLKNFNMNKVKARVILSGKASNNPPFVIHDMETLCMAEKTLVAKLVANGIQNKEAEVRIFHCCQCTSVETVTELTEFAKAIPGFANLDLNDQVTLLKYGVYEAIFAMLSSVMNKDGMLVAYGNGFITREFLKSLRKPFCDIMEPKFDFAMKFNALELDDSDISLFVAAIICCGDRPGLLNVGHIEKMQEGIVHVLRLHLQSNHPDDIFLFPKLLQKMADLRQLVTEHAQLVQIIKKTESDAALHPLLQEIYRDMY
Sequence of Nuclear receptor ROR-gamma (Homo sapiens) (P51449 whole entry, looked up): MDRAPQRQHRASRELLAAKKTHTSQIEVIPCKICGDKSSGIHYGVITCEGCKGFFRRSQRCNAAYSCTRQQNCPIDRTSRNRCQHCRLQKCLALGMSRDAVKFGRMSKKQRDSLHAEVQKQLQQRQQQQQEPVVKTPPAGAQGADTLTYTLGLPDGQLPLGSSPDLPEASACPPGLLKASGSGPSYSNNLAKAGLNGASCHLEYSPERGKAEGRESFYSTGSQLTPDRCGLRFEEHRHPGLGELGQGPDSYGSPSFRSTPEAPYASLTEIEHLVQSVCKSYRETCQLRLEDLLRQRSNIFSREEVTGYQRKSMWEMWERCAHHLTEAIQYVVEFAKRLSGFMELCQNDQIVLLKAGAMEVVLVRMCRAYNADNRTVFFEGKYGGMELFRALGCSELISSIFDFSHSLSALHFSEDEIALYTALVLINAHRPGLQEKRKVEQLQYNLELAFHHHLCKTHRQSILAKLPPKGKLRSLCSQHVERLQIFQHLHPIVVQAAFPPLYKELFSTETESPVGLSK

Take `CCOc1ccccc1C(N)=O`: the Potency result in test [1] and in test [5] was “inactive” throughout. In addition, the activation in [2] is 1.59%; in [3] it was 0.471%. Besides, the values for the max response in [4] and in test [8] were -1.03% and 5.3%, respectively. In addition, the compound was called inactive in test [6] and in [7].

As to `Oc1c(Cl)cc(Cl)c(Cl)c1Cc1c(O)c(Cl)cc(Cl)c1Cl`, the Potency was 6.86 µM (active) in [1]; 7.94 µM (active) and 12.6 µM (active) in [2]; 2.98 µM (active) in test [10]; 3.35 µM (active) in test [11]; 1.06 µM (active) in test [5]. Also, the activation was -1.07% in [9]; 3.13% and 3.58% in test [3]. For the same compound, the max response in test [4] was 1.56% and 1.87%. Also, in test [6], the outcome was inactive.

`CCOc1ccc(NC(C)=O)cc1`: the Potency entry in test [1] and in [5] was “inactive” throughout. In addition, the activation was -2.67% and -5.43% in test [2]; 1.23% and 0.542% in test [3]. In addition, the max response in test [4] is -5.21% and -4.18%; in test [8] it was 3.98% and -0.784%. The compound was classed as inactive in [6] and in test [7].

Consider `NCCNc1cccc2ccccc12`, for which the Potency result in test [1] and in test [10] was “inactive” in each case. Moreover, the activation in test [2] was 1.04%; in test [9], -0.261% and 2.79%. For the same compound, the Potency in test [3] was 39.8 µM (active). In addition, the max response was -2.74% and -3.34% in test [4]; -8.07% and -42.5% in test [8]. Besides, in test [6], the call was inactive.

In the case of `CC1(COc2ccc(CC3SC(=O)NC3=O)cc2)CCCCC1` (centres undefined), the activation in [9] is 0.57%. Besides, the max response in test [8] is -9.6%.

Consider `CCCCCCCCCCCCCC(=O)OC(C)C`, for which the Potency entry in [1] was “inactive”. In addition, the activation was -0.604% in test [2], 0.876% in [9] and -0.593% in test [3]. The max response in [4] was -1.44%; in test [8], -11.9%. Besides, the result in test [6] was inactive.

For the compound `CN(C)C(=O)Nc1ccc(Cl)c(Cl)c1`, the activation in test [2] is 3.41%. Besides, the max response was 0.591% in test [4] and 12.2% in test [8].

Regarding `C/C=C/c1ccc(O)c(OC)c1`, the Potency in [1] was 30.6 µM (active) and 42.2 µM (active). Further, the activation was -3.74% and -0.0356% in test [2]; 3.77% and 1.82% in test [3]. Besides, the result in test [12], in test [6] and in test [7] was inactive. The max response in test [4] is -4.52% and -2.32%; in [8] it was -8.93% and -1.72%. For the same compound, the Potency entry in test [5] was “inactive”.

Take `O=C(O)c1ccc(S(=O)(=O)N(Cl)Cl)cc1`: the values for the activation in test [2], in [9] and in [3] were -0.128%, -0.114% and 0.0057%, respectively. The values for the max response in test [4] and in test [8] were 7.46% and 7.82%, respectively. In addition, the Potency result in [5] is “inactive”. For the same compound, the outcome in [6] and in test [7] was inactive.

Regarding `C=C[C@H]1CN2CC[C@H]1C[C@@H]2[C@@H](O)c1ccnc2ccc(OC)cc12`, the activation is -0.176% in test [9] and 4.17% in test [3]. In addition, the Potency entry in test [10] and in test [11] was “inactive” each time. The compound was classed as inactive in test [6] and in test [7]. Moreover, in [8], the max response was 21.8%.

As to `CC(C)(C)CC(C)(C)c1ccc(O)c(-n2nc3ccccc3n2)c1`, the activation in test [2] is -5.96%; in test [9], 1.97%; in [3] it was 5.11%. Further, the max response was 12.6% in [4] and 4.4% in test [8]. Also, in test [6], the call was inactive.

As for `CCCCOC(=O)CC(CC(=O)OCCCC)(OC(C)=O)C(=O)OCCCC`, the Potency entry in test [1] was “inactive”. The activation was -5.7% in test [2], -0.845% in test [9] and 0.777% in [3]. For the same compound, the max response in test [4] is 5.65%; in [8] it was -1.72%. For the same compound, in test [6], the compound was called inactive.

Take `C=C[C@@]1(C)CC(=O)[C@]2(O)[C@@]3(C)[C@@H](O)CCC(C)(C)[C@@H]3[C@H](O)[C@H](OC(C)=O)[C@@]2(C)O1`: the activation in test [2] is -4.19%. The Potency in [3] was 17.8 µM (active). Further, the max response in test [4] is 0.227%; in [8], 4.11%.

On to `CCCCCCCC/C=C\CCCCCCCCN`, for which the activation in test [2] was 4.37%; in test [3], -0.319%. Moreover, the max response in test [4] was 0.202%; in [8], 3.81%. Besides, the compound was classed as inactive in [6].

In the case of `CC1(C)OC[C@@H]2O[C@@]3(C(=O)O)OC(C)(C)O[C@H]3[C@@H]2O1`, in [1], the Potency result is “inactive”. The activation is 0.144% in test [9] and 1.2% in [3]. Further, the figures for the max response in [4] and in test [8] were -1.9% and -0.898%, respectively. In addition, in [6], the call was inactive.

For `OC[C@H]1O[C@@H]2O[C@H]3[C@H](O)[C@@H](O)[C@@H](O[C@H]4[C@H](O)[C@@H](O)[C@@H](O[C@H]5[C@H](O)[C@@H](O)[C@@H](O[C@H]6[C@H](O)[C@@H](O)[C@@H](O[C@H]7[C@H](O)[C@@H](O)[C@@H](O[C@H]8[C@H](O)[C@@H](O)[C@@H](O[C@H]1[C@H](O)[C@H]2O)O[C@@H]8CO)O[C@@H]7CO)O[C@@H]6CO)O[C@@H]5CO)O[C@@H]4CO)O[C@@H]3CO`, the Potency result in [1] and in test [5] was “inactive” each time. Further, the activation in test [9] is -1.13%. Further, the max response is -4.97% in test [4] and -6.08% in test [8]. Besides, the compound was classed as inactive in test [6] and in test [7].
